SMILES strings stand for the structures. Out of some 340,000 compounds screened, about 1,000 (0.29%) were called active. Rule as the data show it: inconclusive = inhibition above about 29% without an active follow-up result; inactive = below that. A selection follows. Potency and affinity values are given separately.

The target of the assay is Genome polyprotein (Dengue virus type 2 (strain 16681-PDK53)) (UniProt P29991). Description: Dengue-2 NS5 methyltransferase inhibitors, primary screen, biochemical, confirmation dose response (AID 588689). As to conditions: Dengue-2 NS5 methyltransferase capping enzyme assay, at 25 µM, stronger effect = higher value.
The mark [1] stands for this setting: measured here: pilot screen replicate inhibition.

Genome polyprotein (Dengue virus type 2 (strain 16681-PDK53)), sequence (P29991 whole entry, looked up): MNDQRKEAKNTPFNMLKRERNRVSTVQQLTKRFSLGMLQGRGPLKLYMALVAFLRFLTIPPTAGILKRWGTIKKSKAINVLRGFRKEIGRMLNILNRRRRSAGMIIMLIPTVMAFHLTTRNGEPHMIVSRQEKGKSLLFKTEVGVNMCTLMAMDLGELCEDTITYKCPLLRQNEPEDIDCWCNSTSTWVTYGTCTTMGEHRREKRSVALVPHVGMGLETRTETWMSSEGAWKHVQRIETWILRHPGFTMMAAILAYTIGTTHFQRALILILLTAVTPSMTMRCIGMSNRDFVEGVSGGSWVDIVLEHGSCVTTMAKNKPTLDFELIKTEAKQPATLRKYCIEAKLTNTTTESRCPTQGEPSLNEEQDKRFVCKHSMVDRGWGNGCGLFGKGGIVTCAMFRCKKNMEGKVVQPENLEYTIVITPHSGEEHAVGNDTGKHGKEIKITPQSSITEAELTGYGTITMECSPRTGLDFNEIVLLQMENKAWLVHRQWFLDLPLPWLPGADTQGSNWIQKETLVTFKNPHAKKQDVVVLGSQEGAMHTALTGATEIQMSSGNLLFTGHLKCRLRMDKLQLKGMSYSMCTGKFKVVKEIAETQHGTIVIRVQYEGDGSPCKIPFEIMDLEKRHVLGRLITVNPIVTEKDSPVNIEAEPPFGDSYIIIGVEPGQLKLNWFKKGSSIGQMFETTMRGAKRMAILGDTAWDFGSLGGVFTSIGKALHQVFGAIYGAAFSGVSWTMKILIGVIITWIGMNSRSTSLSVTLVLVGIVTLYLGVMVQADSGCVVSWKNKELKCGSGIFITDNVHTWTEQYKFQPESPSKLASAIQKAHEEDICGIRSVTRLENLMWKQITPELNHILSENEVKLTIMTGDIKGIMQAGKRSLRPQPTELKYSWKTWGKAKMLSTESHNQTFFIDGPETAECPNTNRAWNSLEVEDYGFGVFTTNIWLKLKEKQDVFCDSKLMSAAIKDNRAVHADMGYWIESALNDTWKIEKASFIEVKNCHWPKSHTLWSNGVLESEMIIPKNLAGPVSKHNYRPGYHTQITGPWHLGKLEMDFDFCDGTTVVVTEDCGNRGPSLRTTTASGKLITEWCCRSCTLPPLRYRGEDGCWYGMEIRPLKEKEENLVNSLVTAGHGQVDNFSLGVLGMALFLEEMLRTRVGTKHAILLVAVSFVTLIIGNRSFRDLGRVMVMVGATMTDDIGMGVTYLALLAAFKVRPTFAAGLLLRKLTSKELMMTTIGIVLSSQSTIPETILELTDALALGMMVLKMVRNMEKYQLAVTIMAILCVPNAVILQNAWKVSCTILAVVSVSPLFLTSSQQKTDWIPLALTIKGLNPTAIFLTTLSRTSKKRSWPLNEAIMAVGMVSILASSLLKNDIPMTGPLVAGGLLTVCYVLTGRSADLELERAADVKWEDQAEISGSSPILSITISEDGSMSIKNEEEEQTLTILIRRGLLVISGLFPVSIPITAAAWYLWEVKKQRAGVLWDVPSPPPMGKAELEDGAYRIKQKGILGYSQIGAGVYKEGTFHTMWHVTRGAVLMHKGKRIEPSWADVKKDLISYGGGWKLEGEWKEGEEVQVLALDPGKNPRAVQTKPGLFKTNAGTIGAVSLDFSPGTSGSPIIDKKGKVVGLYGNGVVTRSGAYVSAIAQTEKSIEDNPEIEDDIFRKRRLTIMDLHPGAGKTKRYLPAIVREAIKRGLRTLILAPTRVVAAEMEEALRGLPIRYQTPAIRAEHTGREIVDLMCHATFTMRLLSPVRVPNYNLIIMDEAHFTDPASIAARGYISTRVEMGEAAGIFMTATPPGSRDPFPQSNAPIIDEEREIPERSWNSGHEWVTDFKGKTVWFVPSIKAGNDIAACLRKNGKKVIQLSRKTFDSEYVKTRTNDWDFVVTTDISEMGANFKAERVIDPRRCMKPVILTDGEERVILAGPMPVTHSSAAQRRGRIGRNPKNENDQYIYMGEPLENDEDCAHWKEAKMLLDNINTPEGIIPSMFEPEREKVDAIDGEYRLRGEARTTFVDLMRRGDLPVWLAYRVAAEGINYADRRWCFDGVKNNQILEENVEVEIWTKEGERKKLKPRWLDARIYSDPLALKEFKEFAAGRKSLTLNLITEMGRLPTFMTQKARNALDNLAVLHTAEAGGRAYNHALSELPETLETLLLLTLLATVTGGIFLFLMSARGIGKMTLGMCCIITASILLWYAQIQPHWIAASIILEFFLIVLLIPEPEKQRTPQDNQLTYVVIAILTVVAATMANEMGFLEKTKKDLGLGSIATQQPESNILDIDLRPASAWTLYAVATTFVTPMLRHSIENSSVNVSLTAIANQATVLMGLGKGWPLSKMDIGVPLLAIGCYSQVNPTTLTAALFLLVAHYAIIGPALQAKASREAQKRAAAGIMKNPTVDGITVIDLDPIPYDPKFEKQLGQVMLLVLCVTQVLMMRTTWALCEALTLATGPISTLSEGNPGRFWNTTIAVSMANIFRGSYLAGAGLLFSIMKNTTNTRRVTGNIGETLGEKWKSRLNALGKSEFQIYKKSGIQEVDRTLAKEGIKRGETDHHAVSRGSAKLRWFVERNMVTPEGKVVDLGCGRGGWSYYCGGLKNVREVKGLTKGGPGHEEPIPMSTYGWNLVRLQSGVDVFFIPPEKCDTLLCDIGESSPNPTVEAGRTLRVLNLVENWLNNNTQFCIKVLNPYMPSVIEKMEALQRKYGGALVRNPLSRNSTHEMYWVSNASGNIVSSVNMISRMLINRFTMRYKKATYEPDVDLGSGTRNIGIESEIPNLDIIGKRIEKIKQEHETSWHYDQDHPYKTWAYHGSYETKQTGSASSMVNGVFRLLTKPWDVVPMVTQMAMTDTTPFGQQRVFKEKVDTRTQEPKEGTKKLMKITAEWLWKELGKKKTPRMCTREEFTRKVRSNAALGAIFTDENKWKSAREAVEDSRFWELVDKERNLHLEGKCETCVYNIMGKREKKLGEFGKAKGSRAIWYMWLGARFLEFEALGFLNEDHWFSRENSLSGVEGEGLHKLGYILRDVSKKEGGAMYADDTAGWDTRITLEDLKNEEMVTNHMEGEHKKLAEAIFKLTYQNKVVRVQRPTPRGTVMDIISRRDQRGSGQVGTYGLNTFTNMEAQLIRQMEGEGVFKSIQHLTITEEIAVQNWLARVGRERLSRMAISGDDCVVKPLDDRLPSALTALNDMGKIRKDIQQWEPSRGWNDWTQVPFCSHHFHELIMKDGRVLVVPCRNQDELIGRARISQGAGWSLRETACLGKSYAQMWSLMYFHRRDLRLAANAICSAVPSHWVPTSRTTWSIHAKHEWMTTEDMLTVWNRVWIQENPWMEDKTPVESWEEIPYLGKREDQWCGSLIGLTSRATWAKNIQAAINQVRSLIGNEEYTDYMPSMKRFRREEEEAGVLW

Take `O=C(O)C/C(=C\c1ccc(N2CCOCC2)c([N+](=O)[O-])c1)c1nc2ccccc2s1`: the inhibition (commonly the relative decrease from the control value, in per cent) was 6.96% (inactive).
Same read-out and setting: to `O=C(O)CC/C(=C\c1ccc(N2CCOCC2)c([N+](=O)[O-])c1)c1nc2ccccc2s1` belongs 24% (inactive); to `Cc1ccc(/C=C(\CCC(=O)O)c2nc3ccccc3s2)cc1[N+](=O)[O-]`, 13.8% (inactive).
Regarding `CN(c1ccccc1)c1ccc(/C=C(\CCC(=O)O)c2nc3ccccc3s2)cc1[N+](=O)[O-]`, the inhibition was 26.1% (inactive).
Still for that read-out and setting: to `COc1ccc(NC(=O)C2CCCCN2S(=O)(=O)c2ccc(F)cc2)cc1` (configuration not stated) belongs -2.91% (inactive); to `Cc1csc2nc(=O)c3ccccc3n12`, -0.7% (inactive); to `Cc1cccc(NCc2cc(Cl)cc(Cl)c2O)n1`, -2.76% (inactive).
As to `Oc1c(Cl)cc(Cl)cc1CNc1nc2ccccc2[nH]1`, the inhibition was -17.7% (inactive).
The same measure, in the same setting: to `O=C(CSc1nnc2scc(-c3ccccc3)n12)NCc1ccc2c(c1)OCO2` belongs -2.59% (inactive); to `NC1=C(Cl)C(=O)c2ccccc2C1=O`, -5.02% (inactive); to `Nc1c(Cl)cc2c(c1Oc1ccccc1)C(=O)c1ccccc1C2=O`, 0% (inactive).
Same read-out and setting: to `Cc1cc(C)n(CC(=O)NNC(=O)COc2ccc(Cl)cc2Cl)n1` belongs -9.01% (inactive); to `COc1ccc2c(c1)[nH]c1c(=O)n(CCN3CCOCC3)cnc12`, -4.77% (inactive); to `O=C(CN(C(=O)Cn1nnc(-c2ccc(F)cc2)n1)c1ccc(F)cc1)NC1CCCC1`, -4.85% (inactive).
Same read-out and setting: to `O=C(NCc1ccco1)c1nc2c(nnn2Cc2ccccc2Cl)c(=O)[nH]1` belongs -1.35% (inactive).
Take `O=C(NCc1cccs1)c1nc2c(nnn2Cc2ccc(F)cc2)c(=O)[nH]1`: the inhibition is -3.42% (inactive).
On to `COc1cc(/C=C2\SC(=O)N(c3ccc(Cl)cc3)C2=O)cc([N+](=O)[O-])c1O`, for which the inhibition is 3.7% (inactive).
Still for that read-out and setting: to `COc1cc(/C=C2\SC(=O)N(Cc3ccc(F)cc3)C2=O)cc([N+](=O)[O-])c1O` belongs 14.6% (inactive).
The same measure, in the same setting: to `CC(C)c1ccc(CCNC(=O)CCNS(=O)(=O)c2ccc(Br)cc2)cc1` belongs 2.95% (inactive); to `CC1CCCN(CCCOc2ccc(Br)cc2Cl)C1` (configuration not stated), -5.92% (inactive).
The same measure, in the same setting: to `C=CCn1c(SCC(=O)c2[nH]c(C)c(C(=O)OCC)c2C)nc2scc(-c3ccccc3)c2c1=O` belongs 0.73% (inactive).
For the molecule `CCC1Nc2ccccc2-c2nnc(SC)nc2O1` (configuration not stated), the inhibition was 6.45% (inactive).
Same read-out and setting: to `CCSc1nnc2c(n1)OC1(CCCC1)Nc1ccccc1-2` belongs -4.17% (inactive); to `O=c1cc(-c2ccccc2)nc(SCc2ccccc2F)[nH]1`, -2.34% (inactive).
On to `Nc1ccccc1-c1nnc(SCc2ccccc2F)[nH]c1=O`, for which the inhibition is 2.71% (inactive).
Same read-out and setting: to `Cc1[nH]c(C)c(S(=O)(=O)N(Cc2ccccc2)C(C)C)c1C(=O)N1CCCC1` belongs -0.98% (inactive).
On to `COc1ccc(S(=O)(=O)N2CCN(C(=O)CCOc3ccccc3)CC2)cc1OC`, for which the inhibition was 4.1% (inactive).
As for `O=C(O)C1CCC(NSc2ccccc2[N+](=O)[O-])CC1` (configuration not stated), the inhibition is 7.73% (inactive).
Same read-out and setting: to `O=C(O)c1cccc2c1-c1c(cccc1[N+](=O)[O-])C2` belongs -1.17% (inactive); to `Cc1ccc2c(c1C)NC(C(=O)O)C1CC=CC21` (configuration not stated), 9.74% (inactive).
In the case of `O=C(O)c1ccccc1NSc1ccccc1[N+](=O)[O-]`, the inhibition is 21.6% (inactive).
Consider `CCN(CC(=O)Nc1ccc(NC(C)=O)cc1)C(=O)c1ccc(N2CCC(C)CC2)c([N+](=O)[O-])c1`, for which the inhibition is -0.77% (inactive).
For `CCN(CC(=O)Nc1ccc(NC(C)=O)cc1)C(=O)c1ccc(NC2CC2)c([N+](=O)[O-])c1`, the inhibition was -1.48% (inactive).
Consider `Cc1occc1C(=O)NNC(=O)COc1ccc(Br)cc1Br`, for which the inhibition was -1.83% (inactive).
Same read-out and setting: to `CCNC(=O)C1CCCN(c2nc(C)cc(C)n2)C1` (configuration not stated) belongs 3.17% (inactive); to `Cc1nn(C(=O)c2ccc3c(c2)OCO3)c(N)c1-c1ccccc1`, -2.78% (inactive).
Still for that read-out and setting: to `CCc1ccc(/C=C2\SC(=S)N(CCCC(=O)Nc3nccs3)C2=O)cc1` belongs 5.18% (inactive); to `COc1ccc(C(=O)Cn2c(C(C)=O)nc3ccccc32)cc1`, -4.63% (inactive).
As for `COc1ccc(N2CCN(C(=O)CC3NC4CCCCC4NC3=O)CC2)cc1` (configuration not stated), the inhibition was 4.8% (inactive). Also, the inhibition under setting [1] is -0.61%.
On to `CCC(Oc1ccccc1)C(=O)N1CCN(S(=O)(=O)c2ccccc2)CC1` (configuration not stated), for which the inhibition was -3.63% (inactive).
Still for that read-out and setting: to `Cc1cccc(C)c1N(CC(=O)NCc1ccco1)C(=O)CNS(=O)(=O)c1ccc(F)cc1` belongs -7.48% (inactive); to `CC1(C)C(=O)C2(CCCCC2)C(=O)OC1c1ccc(O)cc1` (configuration not stated), 5.67% (inactive); to `O=[N+]([O-])c1ccc(N2CCN(CCOCCO)CC2)c([N+](=O)[O-])c1`, -3.06% (inactive).
`OCCOCCN1CCN(C(=S)Nc2ccccc2)CC1`: the inhibition is -12.4% (inactive).
For `Cc1cc(=O)oc2c(CN3CCN(CCO)CC3)c(O)ccc12`, the inhibition was -1.72% (inactive).
With `O=S(=O)(c1ccc(Br)cc1Cl)N1CCN(CCO)CC1`, the inhibition was 0.74% (inactive).
In the case of `Cc1noc(C)c1C(=O)OCC(=O)N1CCc2ccccc21`, the inhibition was -4.42% (inactive).
Still for that read-out and setting: to `CN(C(=O)c1ccc(NC(=O)Cc2ccc(NC(=O)C3CCCN(C(=O)C4CCC4)C3)cc2)cc1)C1CC1` (configuration not stated) belongs -5.79% (inactive); to `Cc1ccc(NC(=O)CSc2nncs2)cc1Cl`, -5.19% (inactive).
For `O=C(c1ccc(F)cc1F)N1CCCc2ccccc21`, the inhibition was -15% (inactive).
Still for that read-out and setting: to `Cc1noc(NS(=O)(=O)c2ccc(NC(=O)c3cccc(S(=O)(=O)Nc4ccccc4F)c3)cc2)c1C` belongs -5.34% (inactive); to `Cc1ccccc1C(=O)Nc1ccc(S(=O)(=O)Nc2onc(C)c2C)cc1`, -6.85% (inactive); to `Cc1noc(NS(=O)(=O)c2ccc(NC(=O)c3ccc(F)cc3)cc2)c1C`, 11.3% (inactive).
Still for that read-out and setting: to `Cc1noc(NS(=O)(=O)c2ccc(NC(=O)c3cc(F)c(F)c(F)c3F)cc2)c1C` belongs 8.65% (inactive).
Turning to `CC(=O)C1=C(O)C(=O)N(Cc2ccccc2)C1c1ccc(N(C)C)cc1` (configuration not stated), the inhibition is -5.27% (inactive). The inhibition under setting [1] is -5.49%.
Consider `CC(C1CC1)N(Cc1ccccc1)C(=O)NC(=O)c1cccc(F)c1` (configuration not stated), for which the inhibition is -0.76% (inactive).
For `O=C(CN1C(=O)C2CC=CCC2C1=O)Nc1cc(C(F)(F)F)ccc1N1CCCC1` (configuration not stated), the inhibition is 4.32% (inactive).
For the molecule `CC1(C)CC[C@]2(C(=O)O[C@@H]3OC(CO)[C@@H](O)[C@H](O)[C@H]3O)CC[C@]3(C)C(=CCC4[C@@]5(C)CC[C@H](O[C@@H]6OC(C(=O)O)[C@@H](O)[C@H](O)[C@H]6O)C(C)(C)C5CC[C@]43C)[C@@H]2C1` (some centres not stated), the inhibition was 20.2% (inactive). Under setting [1], the inhibition was 2.42%.
Consider `CC1(C)CC[C@]2(C(=O)O[C@@H]3O[C@H](CO)[C@@H](O)[C@H](O)[C@H]3O)CC[C@]3(C)C(=CCC4[C@@]5(C)CC[C@H](O[C@@H]6O[C@H](C(=O)O)[C@@H](O[C@H]7OC[C@@H](O)[C@@H](O)[C@@H]7O)[C@H](O)[C@H]6O)C(C)(C)C5CC[C@]43C)[C@@H]2C1` (some centres not stated), for which the inhibition was -9.97% (inactive).

(Values after PubChem BioAssay AID588689 (Southern Research Specialized Biocontainment Screening …, 2011).)
